Results taken from PubChem BioAssay AID1159580 (chemical genetic matrix, 2015).
Several values for one entry are separate records, joined by “and”; a condition that tells them apart may be missing. Equal values may be shown once. The whole screen tested about 5,500 compounds, of which about 2,000 (36%) were called active. Not shown: some 18% with an inconclusive outcome. Cut-off read from the data, not from the text of the source: active = normalized growth mostly below about 0.91 (no sharp cut-off); inconclusive = no clear call, values can overlap the other calls; inactive = mostly above about 0.92. Some of the results follow.

Assay: chemical genetic growth profiling, strain panel (AID 1159580);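 note: tested at 20 µM; growth read once vehicle control cultures reached saturation at 30 °C; 1 = growth at the plate median or of vehicle wells; lower values mean less growth of the strain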
Conditions: S. cerevisiae deletion strains, growth OD

Measured: normalized growth

C[C@@H]1CC[C@]2(C(=O)O)CC[C@]3(C)C(=CCC4[C@@]5(C)CC[C@H](O)C(C)(C)C5CC[C@]43C)C2[C@H]1C (stereo partly specified)
inactive: locus YAL021C, strain ccr4, active compounds read low 0.995 | locus YAL026C, strain drs2, active compounds read low 1.01 | locus YAL030W, strain snc1, active compounds read low 0.995 | locus YBL061C, strain skt5, active compounds read low 1.01 | locus YBR009C, strain hhf1, active compounds read low 1.01 | locus YBR021W, strain FUR4, active compounds read low 1.03 | locus YBR023C, strain chs3, active compounds read low 1.01 | locus YBR171W, strain sec66, active compounds read low 1 | locus YBR229C, strain ROT2, active compounds read low 1.03 | locus YBR231C, strain swc5, active compounds read low 1.01 | locus YBR279W, strain paf1, active compounds read low 1 | locus YCL011C, strain gbp2, active compounds read low 1 | locus YCL016C, strain dcc1, active compounds read low 1.01 | locus YCL029C, strain bik1, active compounds read low 1 | locus YCL061C, strain MRC1, active compounds read low 0.997 | locus YCL069W, strain vba3, active compounds read low 1.01 | locus YCR088W, strain abp1, active compounds read low 0.993 | locus YDL005C, strain med2, active compounds read low 0.998 | locus YDL035C, strain GPR1, active compounds read low 1.04 | locus YDL040C, strain nat1, active compounds read low 0.992 | locus YDL074C, strain BRE1, active compounds read low 1.07 | locus YDL101C, strain DUN1, active compounds read low 1.03 | locus YDL134C, strain PPH21, active compounds read low 1.08 | locus YDL185W, strain tfp1, active compounds read low 0.999 | locus YDL192W, strain arf1, active compounds read low 1.01 | locus YDR001C, strain nth1, active compounds read low 1 | locus YDR069C, strain doa4, active compounds read low 1 | locus YDR101C, strain arx1, active compounds read low 1.01 | locus YDR137W, strain rgp1, active compounds read low 1.04 | locus YDR150W, strain NUM1, active compounds read low 1.03 | locus YDR159W, strain sac3, active compounds read low 1 | locus YDR162C, strain NBP2, active compounds read low 1.07 | locus YDR195W, strain ref2 0.974 | locus YDR297W, strain sur2, active compounds read low 1 | locus YDR318W, strain mcm21, active compounds read low 0.993 | locus YDR334W, strain swr1, active compounds read low 1 | locus YDR335W, strain msn5, active compounds read low 0.997 | locus YDR388W, active compounds read low 1 | locus YDR392W, strain spt3, active compounds read low 0.911 | locus YDR502C, strain sam2, active compounds read low 0.997 | locus YEL003W, strain gim4, active compounds read low 0.998 | locus YEL037C, strain rad23, active compounds read low 1 | locus YEL061C, strain CIN8 (second series), active compounds read low 0.995 | locus YEL061C, strain CIN8, active compounds read low 1.02 | locus YER015W, strain faa2, active compounds read low 1.01 | locus YER016W, strain bim1, active compounds read low 0.999 | locus YER110C, active compounds read low 1.01 | locus YER111C, strain swi4, active compounds read low 0.984 | locus YER155C, strain BEM2 (second series), active compounds read low 0.992 | locus YER155C, strain BEM2, active compounds read low 1.02 | locus YER167W, strain BCK2, active compounds read low 1.03 | locus YFR010W, strain ubp6, active compounds read low 0.983 | locus YGL078C, strain dbp3, active compounds read low 0.985 | locus YGL167C, strain pmr1, active compounds read low 1 | locus YGL173C, strain kem1, active compounds read low 1.01 | locus YGL227W, strain vid30, active compounds read low 0.994 | locus YGL240W, strain doc1, active compounds read low 0.998 | locus YGL248W, strain PDE1, active compounds read low 1.03 | locus YGL253W, strain hxk2, active compounds read low 1.01 | locus YGR135W, strain pre9, active compounds read low 0.996 | locus YGR229C, strain SMI1, active compounds read low 1.06 | locus YGR252W, strain gcn5, active compounds read low 1.01 | locus YHR013C, strain ard1, active compounds read low 0.996 | locus YHR027C, strain rpn1, active compounds read low 0.995 | locus YHR030C, strain SLT2, active compounds read low 1.02 | locus YHR079C, strain IRE1 (second series), active compounds read low 0.996 | locus YHR079C, strain IRE1, active compounds read low 1.02 | locus YHR094C, strain hxt1, active compounds read low 1.01 | locus YHR129C, strain ARP1, active compounds read low 1.03 | locus YHR142W, strain chs7, active compounds read low 1.03 | locus YHR200W, strain rpn10, active compounds read low 0.986 | locus YIL066C, strain RNR3, active compounds read low 1.07 | locus YIL073C, strain SPO22, active compounds read low 0.999 | locus YIL125W, strain kgd1, active compounds read low 1 | locus YIR030C, strain dcg1, active compounds read low 0.997 | locus YJL092W, strain hpr5, active compounds read low 0.999 | locus YJL095W, strain BCK1 (second series), active compounds read low 0.988 | locus YJL095W, strain BCK1, active compounds read low 1.08 and 1.01 | locus YJL115W, strain asf1, active compounds read low 0.992 | locus YJL129C, strain trk1, active compounds read low 1.01 | locus YJL134W, strain LCB3, active compounds read low 1.02 | locus YJL154C, strain vps35, active compounds read low 0.997 | locus YJL164C, strain tpk1, active compounds read low 1.01 | locus YJL166W, strain qcr8, active compounds read low 1 | locus YJL168C, strain set2, active compounds read low 0.986 | locus YJL187C, strain SWE1 (second series), active compounds read low 1.05 | locus YJL187C, strain SWE1, active compounds read low 0.997 | locus YJR043C, strain POL32, active compounds read low 1.06 | locus YJR066W, strain TOR1, active compounds read low 1.02 | locus YKL068W, active compounds read low 1.01 | locus YKL160W, strain elf1, active compounds read low 1 | locus YKL190W, strain CNB1, active compounds read low 1.02 | locus YKR001C, strain vps1, active compounds read low 1.02 | locus YKR026C, strain gcn3, active compounds read low 0.996 | locus YKR091W, strain srl3, active compounds read low 0.991 | locus YLL001W, strain dnm1, active compounds read low 0.989 | locus YLL026W, active compounds read low 0.989 | locus YLL041C, strain sdh2, active compounds read low 0.995 | locus YLR027C, strain aat2, active compounds read low 1.01 | locus YLR039C, strain RIC1, active compounds read low 1.14 | locus YLR058C, strain SHM2, active compounds read low 1.04 | locus YLR102C, strain apc9, active compounds read low 0.987 | locus YLR113W, strain HOG1, active compounds read low 0.995 | locus YLR221C, strain rsa3, active compounds read low 1 | locus YLR258W, strain gsy2, active compounds read low 1.01 | locus YLR262C, strain YPT6 (second series), active compounds read low 1.02 | locus YLR262C, strain YPT6, active compounds read low 1.11 | locus YLR268W, strain sec22, active compounds read low 1.01 | locus YLR320W, strain mms22, active compounds read low 1.01 | locus YLR330W, strain CHS5, active compounds read low 1.03 | locus YLR342W, strain FKS1 (second series), active compounds read low 1.02 | locus YLR342W, strain FKS1, active compounds read low 1 | locus YLR357W, strain rsc2, active compounds read low 0.975 | locus YLR370C, strain arc18, active compounds read low 0.998 | locus YLR371W, strain rom2, active compounds read low 0.995 | locus YLR384C, strain iki3, active compounds read low 0.995 | locus YLR418C, strain cdc73, active compounds read low 1.02 | locus YML016C, strain PPZ1, active compounds read low 1.03 | locus YML032C, strain rad52, active compounds read low 0.988 | locus YML120C, strain ndi1, active compounds read low 0.999 | locus YML124C, strain tub3, active compounds read low 0.999 | locus YMR058W, strain fet3, active compounds read low 1.01 | locus YMR078C, strain ctf18, active compounds read low 0.976 | locus YMR125W, strain sto1, active compounds read low 0.986 | locus YMR129W, active compounds read low 0.997 | locus YMR205C, strain PFK2, active compounds read low 0.991 | locus YMR223W, strain ubp8, active compounds read low 0.992 | locus YMR231W, strain pep5, active compounds read low 0.998 | locus YMR263W, strain SAP30, active compounds read low 1.04 | locus YMR307W, strain GAS1, active compounds read low 1.15 | locus YNL067W, strain RPL9B, active compounds read low 1.06 | locus YNL071W, strain lat1, active compounds read low 1.01 | locus YNL128W, strain TEP1, active compounds read low 1.04 | locus YNL183C, strain NPR1, active compounds read low 0.993 | locus YNL209W, strain ssb2, active compounds read low 0.993 | locus YNL233W, strain BNI4, active compounds read low 1.05 | locus YNL248C, strain rpa49, active compounds read low 1.01 | locus YNL250W, strain rad50, active compounds read low 0.997 | locus YNL271C, strain bni1, active compounds read low 0.991 | locus YNL298W, strain CLA4, active compounds read low 1.01 | locus YNL307C, strain MCK1, active compounds read low 1.01 | locus YNL322C, strain KRE1 (second series), active compounds read low 0.979 | locus YNL322C, strain KRE1, active compounds read low 1.03 | locus YNR049C, strain mso1, active compounds read low 0.993 | locus YNR052C, strain pop2, active compounds read low 0.982 | locus YOL012C, strain htz1 1.17 | locus YOL147C, strain pex11, active compounds read low 0.992 | locus YOR001W, strain rrp6, active compounds read low 1.01 | locus YOR061W, strain CKA2, active compounds read low 1.03 | locus YOR069W, strain VPS5, active compounds read low 1.02 | locus YOR070C, strain gyp1, active compounds read low 1.01 | locus YOR080W, strain dia2, active compounds read low 0.998 | locus YOR083W, strain WHI5, active compounds read low 0.99 | locus YOR106W, strain vam3, active compounds read low 1.01 | locus YOR136W, strain idh2, active compounds read low 0.993 | locus YOR144C, strain elg1, active compounds read low 0.99 | locus YOR184W, strain ser1, active compounds read low 1.03 | locus YOR231W, strain MKK1, active compounds read low 1.02 | locus YOR265W, strain rbl2, active compounds read low 0.999 | locus YOR270C, strain vph1, active compounds read low 1 | locus YOR290C, strain snf2, active compounds read low 0.995 | locus YOR316C, strain cot1, active compounds read low 1.01 | locus YPL051W, strain arl3, active compounds read low 1.01 | locus YPL055C, strain LGE1, active compounds read low 1.1 | locus YPL078C, strain atp4, active compounds read low 1 | locus YPL106C, strain sse1, active compounds read low 0.984 | locus YPL240C, strain hsp82, active compounds read low 1.01 | locus YPL256C, strain CLN2, active compounds read low 0.993 | locus YPR119W, strain clb2, active compounds read low 1 | locus YPR141C, strain kar3, active compounds read low 0.998 | locus YPR163C, strain tif3, active compounds read low 0.997 | locus YPR167C, strain met16, active compounds read low 1.01 | strain wtn01, active compounds read low 1.02
active: locus YGL086W, strain mad1, active compounds read low 1.28 [resistant] | locus YKL085W, strain MDH1 (second series), active compounds read low 1.33 [resistant] | locus YKL085W, strain MDH1, active compounds read low 1.33 [resistant]
